Laboratory results published in PubChem BioAssay AID1080 (Emory University Molecular Libraries Screening Center, 2008).
Hit rate of the full screen: of about 1,300 compounds, about 640 (49%) were called active.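 The calls were made as follows: active = cAMP induction above 50% in the main assay while under 30% in all four parallel counter assays; inactive = the rest.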 So high a share suggests a set chosen from earlier hits. The list is a sample of the results.

What was measured:
[1] = EP2 hit retest with parallel cAMP counter-assays – cell-based, five parallel assays, C6 glioma, HEK293, counter-screen for EP2 modulator project, confirmation (AID 1080); conditions: C6 glioma EP2 cells, cAMP HTRF induction
[2] = biological target: Prostaglandin E2 receptor EP2 subtype (Homo sapiens) (UniProt P43116); assay: as above; conditions: C6 glioma EP2 cells, cAMP HTRF induction; stronger effect = higher value; screened at 20 µM (by protocol); percent of 1 uM PGE2 response; plus low (about EC15) PGE2 agonist
[3] = measured here: EP4 receptor counter-screen, percent of 1 uM PGE2 response, plus low (about EC15) PGE2 agonist
[4] = measured here: beta2 adrenergic HEK293 counter-screen
[5] = measured here: cAMP conditions counter-screen
[6] = measured here: parent C6 cells counter-screen

Row | Structure (SMILES) | cAMP induction [1, 3] [%] | cAMP induction [1, 4] [%] | cAMP induction [1, 5] [%] | cAMP induction [1, 6] [%] | cAMP induction [2]
1 | CC1(C)Cc2nc3sc4c(SCC(=O)NC(c5ccccc5)c5ccccc5)ncnc4c3cc2CO1 | 71.8 | 71.7 | 70.8 | 70 | 68.6% (inactive)
2 | CN(C)Cc1ccc(F)cc1Sc1cc(Cl)ccc1Cl | -1.47 | -10.1 | -3.1 | 2.77 | 45.2% (inactive)
3 | CC1CCN(c2nc3c(c(=O)[nH]c(=O)n3C)n2CCCc2ccccc2)CC1 | 4.8 | -2.72 | -1.35 | -0.403 | 42.2% (inactive)
4 | COC(=O)C1=C(C)N(C)C(C)=C(C(=O)OC)C1c1cccc(Br)c1 | -5.89 | 5.82 | -5.28 | 1.49 | 46% (inactive)
5 | Cc1nc2ccccc2c(-c2ccccc2)c1C(=O)c1ccccc1 | 2.31 | 4.97 | -6.03 | -0.11 | 88.9% (active)
6 | Cc1ccc(C(=O)c2c(NC(=O)c3ccncc3)sc3c2CCCC3)cc1 | 4.56 | -17.1 | 0.45 | 3.43 | 54.2% (active)
7 | CSc1nc2ccccc2c(=O)n1Cc1ccc(F)cc1 | 1.87 | 10 | -3.28 | 0.81 | 44.6% (inactive)
8 | CC(C)NC(=S)NN=C1CCCCCCCCCCC1 | 1.01 | 7.6 | 2.87 | -7.59 | 54.8% (active)
9 | O=C(Nc1ccccc1N1CCCCC1)c1cccc(F)c1 | 20.9 | -8.46 | -6.32 | -1.46 | 54.4% (active)
10 | NC(=O)COc1ccc(C23CC4CC(CC(C4)C2)C3)cc1 | -2.42 | -18.4 | 7.34 | -0.99 | 64.6% (active)
11 | CC(=O)c1ccc2c(c1)c1ccccc1n2CC(C)C | 8.49 | 0.833 | 9.82 | 9.42 | 58.9% (active)
12 | O=c1[nH]c(CSc2ncc(-c3ccc(F)cc3)n2Cc2ccco2)nc2ccccc12 | -12.9 | -5.45 | -6.27 | -5.69 | 39.9% (inactive)
13 | CCc1ccccc1NC(=O)/C(=C/c1ccccc1)c1ccccc1 | -11.7 | 34 | -0.563 | -0.623 | 53.6% (inactive)
14 | O=c1c2ccccc2c(-c2ccccc2)nn1Cc1ccccc1 | 1.05 | 4.51 | -1.54 | -0.867 | 78% (active)
15 | CCOC(=O)C1=C(CN2CCc3ccccc32)NC(=O)NC1c1ccc(Cl)cc1 (stereo not given) | -13 | -5.75 | -12.2 | -1.26 | 42.4% (inactive)
16 | Cc1ccc(Nc2cc(C)nc3c(C)ccc([N+](=O)[O-])c23)cc1 | -1.3 | 15.4 | 0.53 | -0.713 | 57.4% (active)
17 | Cc1cc(C#N)c(SCC(N)=O)nc1-c1ccc(F)cc1 | 9.53 | 7.22 | 2.14 | -4.05 | 50.9% (active)
18 | CCOCC(=O)Nc1sc2c(c1C(=O)OCC)CCCC2 | -16 | 3.07 | 3.98 | 1.75 | 40.6% (inactive)
19 | COc1ccccc1NC(=O)CSc1nnc(Cn2nnc(-c3ccccc3)n2)n1-c1ccccc1 | -5.84 | -2.51 | 2.46 | 3.99 | 61.9% (active)
20 | COC(=O)c1sc2[nH]c(=S)n(N)c(=O)c2c1C | 68.1 | 67.4 | 67.6 | 66.3 | 70.6% (inactive)
21 | CCN1CCN(c2c(Cl)cccc2NC(=O)c2ccc(Br)o2)CC1 | 9.56 | -6.35 | 8.3 | 10.5 | 45.8% (inactive)

Row | Structure (SMILES) | cAMP induction [1, 3] [%] | cAMP induction [1, 4] [%] | cAMP induction [1, 5] [%] | cAMP induction [1, 6] [%] | cAMP induction [2]
22 | O=c1c2ccccc2nc2n1C1(CCCCC1)Cc1ccccc1-2 | -3.33 | -1.27 | 0.00333 | -4.35 | 55.1% (active)
23 | Cc1cccc2cc(CN(Cc3cccs3)C(c3nnnn3C3CCCC3)C(C)C)c(=O)[nH]c12 (stereo not given) | -2.3 | -6.33 | 1.55 | 3.32 | 59.5% (active)
24 | Cc1cccc(Cn2c(N3CCN(c4ccccc4)CC3)nc3c2c(=O)n(C)c(=O)n3C)c1 | -5.29 | -6.91 | 5.21 | 1.06 | 54.8% (active)
25 | O=c1cc(N2CCCCC2)c(-c2ccccc2)nn1Cc1cccc(F)c1 | -7.11 | -13 | 3.15 | 3.46 | 79.6% (active)
26 | COc1c2c(cc3occ(-c4ccc5c(c4)OCO5)c(=O)c13)OC(C)(C)C=C2 | -0.877 | -13.4 | 2.3 | 4.12 | 46.1% (inactive)
27 | Cc1cc(NC(=O)CN2CCCC(C)C2)n(-c2nc3ccccc3s2)n1 (stereo not given) | 16.2 | 6.5 | -2.07 | -6.69 | 50.7% (active)
28 | Cc1nn2c(c1-c1ccccc1)N=C(c1ccco1)CC2c1ccccc1 (stereo not given) | -13.9 | -0.13 | 0.137 | 4.52 | 36.7% (inactive)
29 | CCCc1cc(-c2n[nH]c(=S)n2Cc2ccccc2)cs1 | 1.9 | -7.59 | -4.47 | 1.74 | 37.8% (inactive)
30 | FC(F)(F)c1cccc(-c2cc3ccccc3nc2N2CCCC2)c1 | 17.7 | -13 | -2.73 | -3.28 | 52.7% (active)
31 | CCOC(=O)C(CC)Sc1ncnc2c1nnn2-c1ccc(F)cc1 (stereo not given) | -7.74 | 17 | 0.993 | 2.03 | 50.7% (active)
32 | Cc1ccccc1-c1n[nH]c(=S)n1/N=C/c1ccc(-c2ccccc2Br)o1 | 18.4 | 14.3 | 22.4 | 19.4 | 57.9% (active)
33 | CCOC(=O)c1c(C2CC2)csc1NC(=O)CSCc1c(C)noc1C | -15.3 | -5.42 | -2.02 | 2.56 | 48.8% (inactive)
34 | CC1(C)CC2CC(C)(CN2c2ncnc3ccc(Br)cc23)C1 (stereo not given) | -0.537 | -0.287 | 6.56 | 5.43 | 25.7% (inactive)
35 | CSc1ncnc2sc(C)c(C)c12 | 5.89 | 2.78 | 5.03 | 0.0167 | 42.1% (inactive)
36 | COC(=O)CSc1nc2c(c(C3CC=CCC3)c1C#N)CCC2 (stereo not given) | 1.11 | 7.56 | 3.4 | 4.46 | 69.8% (active)
37 | O=C(COC(=O)c1ccccc1)Nc1ccccc1Sc1ccccc1 | 5.14 | -16.3 | -4.67 | -4.62 | 66.8% (active)
38 | CCOc1ccc(NC(=O)CSc2ncnc3c2sc2ccccc23)cc1 | 80.8 | 81.1 | 79.9 | 80.1 | 77.7% (inactive)
39 | CC(C)(C)c1nc2ccccc2c(=O)n1N1C(=O)c2ccccc2C1=O | -2.16 | 4.41 | 5.06 | 3.57 | 36.9% (inactive)
40 | O=C(Nc1ccccc1N1CCCCC1)c1ccc2nccnc2c1 | -20.6 | -12.3 | -1.35 | -3.85 | 56.9% (active)
41 | CC[C@@H]1Cc2cc(O)ccc2C2=C1c1ccc(O)cc1C[C@H]2CC | -0.0767 | -11.7 | 6.45 | 2.02 | 34.5% (inactive)
